The values that follow come from ChEMBL document CHEMBL3988442, “University of Dundee, Small-Polar-MMV Screening Library” (2021).

For some of these results: Results with a measured potency or affinity are listed apart.

Design in all cases: scale not given: direction of the effect not stated beside the values
The target in test [1] is Protein translocase subunit SecA (Escherichia coli (strain K12)) (UniProt P10408). The experiment in a line: Assay to Identify E. coli SecA ATPase Inhibitors. The class given is functional. To be noted: 30 µM.
In test [2] the target is T1, Ubiquitin-activating enzyme e1, putative (Leishmania donovani (strain BPK282A1)) (UniProt E9BSI1).
T1 sequence (whole entry): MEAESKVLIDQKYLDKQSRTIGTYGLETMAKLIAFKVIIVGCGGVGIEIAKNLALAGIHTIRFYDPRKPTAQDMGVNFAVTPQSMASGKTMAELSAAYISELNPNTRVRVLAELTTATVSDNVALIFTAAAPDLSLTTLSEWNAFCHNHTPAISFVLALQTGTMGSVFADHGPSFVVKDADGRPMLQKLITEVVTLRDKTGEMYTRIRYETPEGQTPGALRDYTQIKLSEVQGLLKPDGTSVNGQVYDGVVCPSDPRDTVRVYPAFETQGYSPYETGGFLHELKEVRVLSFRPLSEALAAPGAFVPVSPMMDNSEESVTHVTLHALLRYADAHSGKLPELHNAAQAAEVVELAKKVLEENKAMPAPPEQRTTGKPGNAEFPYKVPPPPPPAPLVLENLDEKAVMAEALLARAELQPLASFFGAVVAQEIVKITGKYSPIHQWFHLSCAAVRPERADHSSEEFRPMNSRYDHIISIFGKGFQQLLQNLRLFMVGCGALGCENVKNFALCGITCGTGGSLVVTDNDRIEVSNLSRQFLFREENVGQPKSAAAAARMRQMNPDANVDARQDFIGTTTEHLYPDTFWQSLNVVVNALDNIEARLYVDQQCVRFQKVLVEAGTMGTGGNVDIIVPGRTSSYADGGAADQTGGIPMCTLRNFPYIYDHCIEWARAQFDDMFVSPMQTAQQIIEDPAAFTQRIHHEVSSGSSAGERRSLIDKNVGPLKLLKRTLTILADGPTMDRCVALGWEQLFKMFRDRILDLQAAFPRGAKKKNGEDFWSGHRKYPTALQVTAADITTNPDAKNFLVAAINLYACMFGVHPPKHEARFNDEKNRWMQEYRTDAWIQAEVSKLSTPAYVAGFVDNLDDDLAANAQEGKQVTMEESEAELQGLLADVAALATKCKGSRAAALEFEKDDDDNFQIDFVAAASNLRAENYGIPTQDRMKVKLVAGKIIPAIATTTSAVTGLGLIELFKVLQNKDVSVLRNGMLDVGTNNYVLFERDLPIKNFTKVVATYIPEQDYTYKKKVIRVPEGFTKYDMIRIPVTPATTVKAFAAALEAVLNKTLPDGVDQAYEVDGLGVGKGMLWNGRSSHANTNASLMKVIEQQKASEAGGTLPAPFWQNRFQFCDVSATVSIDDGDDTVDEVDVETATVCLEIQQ
The test can be described thus: Leishmania donovani Ubiquitin Activating Enzyme (LdE1). The class given is functional. To be noted: 30 µM.

Test [3] concerns the target AMP-activated protein kinase, AMPK (Homo sapiens) (UniProt P54646+O43741+P54619+Q9UGJ0+Q9Y478+Q13131+Q9UGI9). The experiment in a line: AMP-dependent Kinase enzyme assay. An in vitro enzyme assay that detects ADP turnover that is directly proportional to AMPK activity. This uses naive AMPK that is activated during the assay with MK-8722. The class given is functional. Particulars: 30 µM.

In test [4] the target is Sialic acid-binding Ig-like lectin 9 (Homo sapiens) (UniProt Q9Y336). The test can be described thus: Hs-Siglec9 ALPHAscreen SOP 20170721. To be noted: 10 µM.
The test system of the next test is Trypanosoma cruzi. The test can be described thus: Trypanosoma cruzi phosphomannomutase and mannose-1-phosphate guanylyltransferase assay. The class given is functional. Particulars: 10 µM.
In test [5] the target is T2, Arginase-2, mitochondrial (Homo sapiens) (UniProt P78540).
T2 sequence (whole entry): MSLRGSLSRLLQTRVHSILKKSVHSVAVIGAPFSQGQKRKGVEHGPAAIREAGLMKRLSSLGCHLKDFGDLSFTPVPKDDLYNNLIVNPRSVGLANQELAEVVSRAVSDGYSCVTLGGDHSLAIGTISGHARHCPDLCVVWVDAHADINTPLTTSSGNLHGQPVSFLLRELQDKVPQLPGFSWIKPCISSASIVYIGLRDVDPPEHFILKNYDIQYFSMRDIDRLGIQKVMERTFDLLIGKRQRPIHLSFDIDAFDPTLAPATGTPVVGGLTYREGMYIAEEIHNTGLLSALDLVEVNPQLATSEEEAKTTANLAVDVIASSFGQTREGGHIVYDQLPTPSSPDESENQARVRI
The experiment in a line: in vitro enzyme assay to detect the production of urea directly proportional to the activity of Arginase II. Note: in the data most compounds retested in dose-response had high values. Format: functional. Particulars: 33.3 µM.

The target of test [6] is T3, Proteasome subunit beta (Trypanosoma cruzi) (UniProt O96673).
T3 sequence (whole entry): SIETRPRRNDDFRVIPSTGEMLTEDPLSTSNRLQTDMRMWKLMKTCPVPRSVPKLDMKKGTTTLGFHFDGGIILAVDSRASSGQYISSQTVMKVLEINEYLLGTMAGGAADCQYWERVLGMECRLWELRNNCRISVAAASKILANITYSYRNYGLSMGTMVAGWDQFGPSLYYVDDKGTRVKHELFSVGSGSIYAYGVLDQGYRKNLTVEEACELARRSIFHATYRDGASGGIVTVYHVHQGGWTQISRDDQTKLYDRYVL
The experiment in a line: Trypanosoma cruzi proteasome chymotrypsin-like activity (TcProtChymo) assay. Note: in the data most compounds retested in dose-response had high values. The class given is functional. Particulars: 9.37 µM.

The species named for another test is Homo sapiens. The experiment in a line: To identify inhibition of the IFN signalling (Jak-Stat) pathway via expression of an eGFP reporter gene under the control of an IFN-stimulated response element (ISRE) containing MxA promoter. Format: functional. To be noted: 30 µM.
Test [7] concerns the target T4, Tyrosyl-tRNA synthetase, putative (Trypanosoma cruzi (strain CL Brener)) (UniProt Q4DSP6).
T4 sequence (whole entry): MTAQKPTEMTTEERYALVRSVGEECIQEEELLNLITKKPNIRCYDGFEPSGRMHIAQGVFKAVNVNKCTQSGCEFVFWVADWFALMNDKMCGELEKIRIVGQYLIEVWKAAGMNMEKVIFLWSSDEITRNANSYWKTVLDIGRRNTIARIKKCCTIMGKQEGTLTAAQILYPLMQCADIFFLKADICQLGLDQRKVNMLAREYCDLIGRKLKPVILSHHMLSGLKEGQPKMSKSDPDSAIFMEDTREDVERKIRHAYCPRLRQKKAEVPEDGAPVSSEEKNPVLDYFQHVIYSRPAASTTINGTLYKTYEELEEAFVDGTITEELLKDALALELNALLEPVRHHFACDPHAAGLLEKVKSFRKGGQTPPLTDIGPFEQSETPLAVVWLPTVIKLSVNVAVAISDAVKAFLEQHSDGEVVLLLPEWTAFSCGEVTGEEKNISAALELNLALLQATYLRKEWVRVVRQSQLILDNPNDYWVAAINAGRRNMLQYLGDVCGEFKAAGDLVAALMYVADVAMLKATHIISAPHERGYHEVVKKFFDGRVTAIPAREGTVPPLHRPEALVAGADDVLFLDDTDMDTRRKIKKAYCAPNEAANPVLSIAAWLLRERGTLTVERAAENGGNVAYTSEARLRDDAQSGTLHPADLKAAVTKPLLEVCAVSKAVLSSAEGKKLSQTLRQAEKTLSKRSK
The experiment in a line: Trypanosoma cruzi tyrosyl tRNA synthetase (TcYRS) _High Tyrosine SOP. Note: in the data most compounds retested in dose-response had high values. The class given is functional. To be noted: 30 µM.

Test [8] has as its target T4, Tyrosyl-tRNA synthetase, putative (Trypanosoma cruzi (strain CL Brener)). The test can be described thus: Trypanosoma cruzi tyrosyl tRNA synthetase (TcYRS) SOP. Format: functional. To be noted: 30 µM.
Test [9] deals with Chromo domain-containing protein 1 (Saccharomyces cerevisiae (strain ATCC 204508 / S288c) (Baker's yeast)) (UniProt P32657). The experiment in a line: ScCHD-1 Enzyme Inhibition Assay. Note: in the data most compounds retested in dose-response had high values. The class given is functional. To be noted: 30 µM.
Chain of Chromo domain-containing protein 1 (Saccharomyces cerevisiae (strain ATCC 204508 / S288c) (Baker's yeast)) (P32657 whole entry, the tested form may be a part): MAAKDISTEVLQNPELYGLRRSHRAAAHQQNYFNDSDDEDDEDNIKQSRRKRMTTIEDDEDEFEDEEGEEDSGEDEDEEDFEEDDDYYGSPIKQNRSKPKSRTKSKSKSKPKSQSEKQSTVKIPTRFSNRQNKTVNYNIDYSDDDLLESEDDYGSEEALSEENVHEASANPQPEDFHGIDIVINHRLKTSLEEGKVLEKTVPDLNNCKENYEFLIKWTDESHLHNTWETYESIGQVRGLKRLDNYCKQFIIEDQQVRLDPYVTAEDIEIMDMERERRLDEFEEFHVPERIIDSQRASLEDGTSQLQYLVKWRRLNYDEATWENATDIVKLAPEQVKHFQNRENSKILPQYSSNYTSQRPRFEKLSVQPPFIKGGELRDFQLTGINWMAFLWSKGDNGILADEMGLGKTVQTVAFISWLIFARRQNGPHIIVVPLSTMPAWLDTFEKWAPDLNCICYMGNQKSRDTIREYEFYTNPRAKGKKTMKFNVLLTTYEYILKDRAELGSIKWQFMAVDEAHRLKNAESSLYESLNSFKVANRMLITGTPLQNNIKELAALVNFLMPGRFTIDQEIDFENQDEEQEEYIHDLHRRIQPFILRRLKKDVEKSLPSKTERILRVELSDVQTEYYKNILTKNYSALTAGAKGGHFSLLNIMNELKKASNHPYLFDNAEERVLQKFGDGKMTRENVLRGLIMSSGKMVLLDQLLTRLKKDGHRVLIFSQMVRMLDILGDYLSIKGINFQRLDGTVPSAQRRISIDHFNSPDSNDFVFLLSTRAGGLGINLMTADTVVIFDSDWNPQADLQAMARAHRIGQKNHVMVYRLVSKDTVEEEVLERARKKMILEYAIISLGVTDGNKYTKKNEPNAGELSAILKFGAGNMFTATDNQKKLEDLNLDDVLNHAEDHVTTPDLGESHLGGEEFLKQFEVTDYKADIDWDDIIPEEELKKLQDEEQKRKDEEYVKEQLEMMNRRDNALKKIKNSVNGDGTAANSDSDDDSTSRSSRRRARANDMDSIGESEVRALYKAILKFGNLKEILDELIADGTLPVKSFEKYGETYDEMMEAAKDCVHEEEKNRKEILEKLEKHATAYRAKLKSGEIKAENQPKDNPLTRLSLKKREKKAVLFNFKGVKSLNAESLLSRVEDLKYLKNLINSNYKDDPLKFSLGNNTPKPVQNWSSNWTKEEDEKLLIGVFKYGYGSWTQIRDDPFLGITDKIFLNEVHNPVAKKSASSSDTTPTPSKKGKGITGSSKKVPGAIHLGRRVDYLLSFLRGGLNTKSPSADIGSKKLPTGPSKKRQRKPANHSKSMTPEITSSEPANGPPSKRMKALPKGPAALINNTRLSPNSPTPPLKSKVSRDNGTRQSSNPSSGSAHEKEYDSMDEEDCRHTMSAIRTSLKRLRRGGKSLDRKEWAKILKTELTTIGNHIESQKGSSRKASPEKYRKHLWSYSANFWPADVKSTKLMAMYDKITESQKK

Chain of Sialic acid-binding Ig-like lectin 9 (Homo sapiens) (Q9Y336 whole entry): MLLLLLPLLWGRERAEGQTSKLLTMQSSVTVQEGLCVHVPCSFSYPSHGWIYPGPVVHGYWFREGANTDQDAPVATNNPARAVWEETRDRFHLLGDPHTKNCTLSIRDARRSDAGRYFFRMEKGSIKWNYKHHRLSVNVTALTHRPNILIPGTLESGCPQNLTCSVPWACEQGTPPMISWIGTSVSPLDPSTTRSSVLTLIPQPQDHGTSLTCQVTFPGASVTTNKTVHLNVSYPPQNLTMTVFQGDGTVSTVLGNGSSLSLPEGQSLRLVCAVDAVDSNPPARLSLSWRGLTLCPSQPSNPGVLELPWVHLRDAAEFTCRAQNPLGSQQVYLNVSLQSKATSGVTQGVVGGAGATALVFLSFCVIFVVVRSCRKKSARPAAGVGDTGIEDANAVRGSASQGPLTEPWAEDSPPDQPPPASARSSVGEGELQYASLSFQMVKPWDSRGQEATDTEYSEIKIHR
Chain of Protein translocase subunit SecA (Escherichia coli (strain K12)) (P10408 whole entry): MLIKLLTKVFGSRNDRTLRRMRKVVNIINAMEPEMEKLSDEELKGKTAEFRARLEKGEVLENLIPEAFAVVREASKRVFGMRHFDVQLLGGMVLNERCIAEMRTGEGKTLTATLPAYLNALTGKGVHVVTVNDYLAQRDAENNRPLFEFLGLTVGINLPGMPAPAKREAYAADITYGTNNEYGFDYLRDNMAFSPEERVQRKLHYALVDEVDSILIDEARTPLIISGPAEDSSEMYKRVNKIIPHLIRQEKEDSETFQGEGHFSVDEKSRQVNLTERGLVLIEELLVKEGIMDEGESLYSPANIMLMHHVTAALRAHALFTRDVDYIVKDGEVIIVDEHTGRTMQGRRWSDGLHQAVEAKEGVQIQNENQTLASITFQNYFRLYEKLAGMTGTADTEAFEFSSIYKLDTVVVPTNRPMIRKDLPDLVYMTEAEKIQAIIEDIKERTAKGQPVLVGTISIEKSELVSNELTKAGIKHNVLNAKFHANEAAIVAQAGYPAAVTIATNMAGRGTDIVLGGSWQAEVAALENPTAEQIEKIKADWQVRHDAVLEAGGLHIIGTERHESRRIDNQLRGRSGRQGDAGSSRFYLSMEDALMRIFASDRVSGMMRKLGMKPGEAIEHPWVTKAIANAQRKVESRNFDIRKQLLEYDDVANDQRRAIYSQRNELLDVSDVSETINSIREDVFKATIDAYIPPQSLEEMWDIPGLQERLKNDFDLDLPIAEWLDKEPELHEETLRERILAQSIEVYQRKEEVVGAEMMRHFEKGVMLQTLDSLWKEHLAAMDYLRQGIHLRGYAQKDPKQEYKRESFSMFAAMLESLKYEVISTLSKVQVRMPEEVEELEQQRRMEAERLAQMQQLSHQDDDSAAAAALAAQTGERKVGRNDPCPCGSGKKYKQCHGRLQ

Regarding `Cc1cnn(CC(C)NCc2nc(-c3ccco3)no2)c1` (stereo unspecified), the Percent Effect in test [1] was -7.61%; in test [2] it was 12.5%; in test [3] it was -18.7%; in test [4], 40.6%; in the test on Trypanosoma cruzi, 7.09%; in [5] it was 9.27%. The Percent Effect came out at 14.9% in test [6]; 4.8% in the test listed under Homo sapiens; 3.16% in test [7]; 12.8% in test [8]; 10.7% in test [9].

As for `COCCO[C@@H]1C[C@H]2CN(C(=O)c3cnccn3)CCN2C1`, the Percent Effect in test [1] is -2.84%; in [2], 5.33%; in test [3], -0.698%; in test [4], 4.55%; with Trypanosoma cruzi, -0.965%; in [5], -39.6%. In addition, the Percent Effect in test [6] was 4.79%; in the test filed under Homo sapiens, -8.37%; in [7], 0%; in test [8], -15%; in test [9] it was -3.81%.

For the molecule `c1cncc(OCC2CN(Cc3ccco3)Cc3nccn3C2)c1` (stereo unspecified), the Percent Effect in test [1] is -1.62%; in test [2], 21.9%; in test [3], -8.03%; in test [4], 11.2%; in the test on Trypanosoma cruzi it was 4.17%; in test [5], 0%. For the same molecule, the Percent Effect is 16% in test [6]; 6.3% in the test filed under Homo sapiens; 10.4% in test [7]; 23.5% in test [8]; -9.31% in test [9].

As to `O=C(CCNC(=O)C1CCCC1)NCc1ccccc1Cn1cncn1`, the Percent Effect in test [1] was -3.71%; in test [2], 31.6%; in [3] it was 0.311%; in [4], -9.83%; in the test on Trypanosoma cruzi it was -1.96%; in [5], -2.52%. In addition, the Percent Effect in test [6] was found to be 7.87%; in the test filed under Homo sapiens, 1.98%; in test [7] it was 6.4%; in test [8], 18.5%; in test [9], 0.0492%.

With `Cc1nccn1CC1CCCN1S(=O)(=O)Cc1ccon1` (stereo unspecified), the Percent Effect in test [1] is -1.65%; in [2] it was 20.2%; in test [3] it was -1.52%; in test [4], -6.85%; in the test on Trypanosoma cruzi, 3.68%; in [5], -6.84%. Also, the Percent Effect was 14% in test [6]; 7.78% in the test listed under Homo sapiens; 5.42% in [7]; 3.8% in [8]; -7.21% in test [9].

For `CN(C)C(=O)C1CN(Cc2c[nH]cn2)CCN(C2CCOCC2)C1` (stereo unspecified), the Percent Effect in test [1] is -7.04%; in [2], 12.2%; in test [3], 8.74%; in [4], 1.93%; with Trypanosoma cruzi, 0.198%; in test [5], 8.12%. Further, the Percent Effect is 6.24% in test [6]; 15.9% in the test listed under Homo sapiens; 6.45% in [7]; 16.9% in [8]; -11.5% in test [9].

As to `CCc1c(C)nc2n(c1=O)CC(C(=O)Nc1ccccc1F)CS2` (stereo unspecified), the Percent Effect in test [1] was -5.58%; in test [2], 18.2%; in test [3], -0.318%; in test [4] it was 8.95%; with Trypanosoma cruzi it was 0.888%; in [5] it was -1.94%. Besides, the Percent Effect in [6] was 7.83%; in the test filed under Homo sapiens, 9.05%; in test [7] it was 6.35%; in [8], 16.7%; in test [9], -4.84%.

As for `O=S(=O)(NCc1ccccc1Cn1cncn1)C1CCCC1`, the Percent Effect in test [1] is -2.89%; in test [2], 8.86%; in test [3], 4.47%; in test [4], 2.98%; in the test with Trypanosoma cruzi, -3.59%; in test [5], 1.5%. Also, the Percent Effect was 10.1% in [6]; 5.73% in the test filed under Homo sapiens; 8.33% in test [7]; 12.7% in test [8]; -12.6% in [9].

`COc1cccc(CC(=O)N2CCc3ncnc(NC(C)C)c3CC2)c1`: the Percent Effect was -5.16% in test [1]; -18.9% in test [2]; 0.899% in test [3]; -4.76% in [4]; -3.42% in the test with Trypanosoma cruzi; -0.319% in test [5]. Moreover, the Percent Effect in test [6] came to 7.38%; in the test filed under Homo sapiens it was 12.2%; in [7], 3.24%; in test [8], 7.69%; in test [9], 0.23%.

Take `O=C(NCCN1CCOCC1)c1n[nH]c(=O)c2ccccc12`: the Percent Effect in [1] is -3.44%; in [2] it was 28.6%; in test [3] it was -3.48%; in test [4] it was 5.43%; in the test with Trypanosoma cruzi it was 6.37%; in test [5] it was -3.56%. For the same molecule, the Percent Effect was 14.2% in [6]; 12.3% in the test listed under Homo sapiens; 4.85% in test [7]; 21.9% in test [8]; -9.16% in [9].

As to `CCN(CC1CN(Cc2ncc[nH]2)CCO1)c1cccnn1` (stereo unspecified), the Percent Effect in test [1] is -4.66%; in test [2], 8%; in [3], -8.56%; in test [4], 6.93%; in the test with Trypanosoma cruzi it was 1.46%; in test [5], 5.21%. The Percent Effect in [6] was 16.2%; in the test filed under Homo sapiens, 6.04%; in test [7], 4.92%; in test [8], 8.64%; in test [9], -4.63%.
